# In all, about 310,000 compounds went through this assay and about 14,000 (4.5%) showed an effect of 50% or more. Effects have a minus sign here. Many of the other results were omitted from the sample, so strong results are more common in it than they were.
# Molecular target: human ether-à-go-go-related gene (hERG) potassium channel (human, UniProt Q12809)
# Experiment: primary screen, population patch clamp on CHO cells stably expressing hERG; higher = less effect of the substance
# 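Note: peak tail current of the secondary pulse compared with the same well before compound.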
# Chain of human ether-à-go-go-related gene (hERG) potassium channel (Q12809 whole entry, looked up): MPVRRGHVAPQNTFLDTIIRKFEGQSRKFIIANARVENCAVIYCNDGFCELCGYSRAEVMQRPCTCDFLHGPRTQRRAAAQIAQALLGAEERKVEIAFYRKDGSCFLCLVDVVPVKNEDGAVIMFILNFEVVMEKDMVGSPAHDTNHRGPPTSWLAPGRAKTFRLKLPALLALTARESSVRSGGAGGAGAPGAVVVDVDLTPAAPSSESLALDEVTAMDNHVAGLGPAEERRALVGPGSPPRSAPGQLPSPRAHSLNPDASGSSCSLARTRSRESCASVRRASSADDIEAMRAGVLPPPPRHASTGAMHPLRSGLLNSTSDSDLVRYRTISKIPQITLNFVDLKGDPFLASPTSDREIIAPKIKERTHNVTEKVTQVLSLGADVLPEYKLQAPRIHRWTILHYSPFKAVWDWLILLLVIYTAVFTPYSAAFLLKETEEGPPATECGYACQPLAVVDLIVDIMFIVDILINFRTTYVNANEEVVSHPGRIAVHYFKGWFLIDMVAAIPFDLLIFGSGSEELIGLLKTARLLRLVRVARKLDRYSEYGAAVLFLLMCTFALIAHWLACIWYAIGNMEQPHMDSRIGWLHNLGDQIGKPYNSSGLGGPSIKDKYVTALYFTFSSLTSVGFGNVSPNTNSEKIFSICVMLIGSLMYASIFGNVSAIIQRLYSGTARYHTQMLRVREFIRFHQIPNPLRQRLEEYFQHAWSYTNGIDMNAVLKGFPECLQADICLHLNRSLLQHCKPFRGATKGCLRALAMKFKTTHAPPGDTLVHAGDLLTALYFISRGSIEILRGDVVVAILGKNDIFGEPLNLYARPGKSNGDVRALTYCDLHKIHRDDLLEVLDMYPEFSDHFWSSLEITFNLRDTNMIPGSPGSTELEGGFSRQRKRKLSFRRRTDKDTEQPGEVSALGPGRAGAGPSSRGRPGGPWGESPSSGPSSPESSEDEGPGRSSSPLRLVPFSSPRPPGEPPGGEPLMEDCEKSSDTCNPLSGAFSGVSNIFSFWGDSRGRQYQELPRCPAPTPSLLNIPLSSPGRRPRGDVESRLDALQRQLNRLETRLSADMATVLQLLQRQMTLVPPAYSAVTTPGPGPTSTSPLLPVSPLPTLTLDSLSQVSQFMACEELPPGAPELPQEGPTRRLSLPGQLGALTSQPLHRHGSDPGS
row,SMILES,"hERG current change (%, negative = inhibition) at 10uM [%]"
1,O=C(CSc1nc(-c2ccccc2)c(-c2ccccc2)[nH]1)NCc1ccco1,-1.63
2,CCOc1ccc(NC(=O)C(=O)NCCN2CCN(S(=O)(=O)c3ccc(C)cc3)CC2)cc1,8.62
3,O=C(c1ccc(-n2cnnn2)cc1)N1CCCCC1,-24.1
4,CCc1ccc2oc(=O)cc(CN3CCN(CCO)CC3)c2c1,-14.9
5,O=C(c1cc2nc(-c3ccc(F)cc3)cc(C(F)(F)F)n2n1)N1CCCCC1c1cccnc1 (stereo not shown),-80.2
6,CCOc1ncccc1C(=O)NNC(=O)c1cccc(S(=O)(=O)Nc2ccc(OC)cc2)c1,6.87
7,Cn1c(CCNC(=O)c2ccco2)nc2cc([N+](=O)[O-])ccc21,-26
8,Cn1nnc(NC(=O)c2ccc3ccccc3c2)n1,5.99
9,Cc1c(C)n(C)c2ccc(C(=O)NCCCN3CCN(C)CC3)cc12,14.9
10,COc1ccc(N=Cc2c(O)[nH]c3ccccc23)cc1,0.417
11,O=c1cc(CO)oc(C(Nc2ccccn2)c2ccccc2F)c1O (stereo not shown),17.5
12,COc1ccc(-c2[nH]ncc2CN(C)Cc2cnccn2)c(OC)c1,14
13,O=[N+]([O-])c1ccc(N2CCN(C(=S)Nc3ccccc3)CC2)cc1,-4.16
14,O=C(O)c1ccccc1C(=O)c1ccc(N2CCCC2)c([N+](=O)[O-])c1,13.8
15,Cc1cccc(C(=O)Oc2cc(C)[nH]c(=O)c2[N+](=O)[O-])c1,16.7
16,CCCC(=O)N1CCN(Cc2nc3cc([N+](=O)[O-])ccc3n2C)CC1,-36.8
17,Cc1ccc2nc(SCC(=O)NC3CCCCC3)nc(=O)n2c1,-14.5
18,Cn1cc(CN2CC3C[C@@H]4CC2C[C@H](C3)C4)c(-c2ccc3c(c2)OCCO3)n1,-8.66
19,CCCCCN(C(=O)CCC(=O)OCC(=O)c1ccc(CCC)cc1)c1c(N)n(CCCC)c(=O)[nH]c1=O,-61.5
20,COc1ccc(NC(=O)N2CCN(S(=O)(=O)c3ccc(F)cc3)CC2)c(OC)c1,-6.4
21,Clc1ccc(-c2noc(CN(Cc3ccccn3)CC3CCCO3)n2)cc1 (stereo not shown),-28.5
22,CCN(CC)C(=O)c1cccc(-c2ccc(OC)cc2)c1,-17

row,SMILES,"hERG current change (%, negative = inhibition) at 10uM [%]"
1,CCOc1cccc(C(=O)Nc2ccc3oc(-c4cccnc4)nc3c2)c1,-9.4
2,COc1ccc(/C=N/NC(=O)c2cccc(Br)c2)cc1CN1CCOCC1,-82.4
3,O=C(/C=C/c1cccc([N+](=O)[O-])c1)N1CCN(c2ccc(F)cc2)CC1,-56.7
4,COc1ccc(C(=O)N2CCN(c3ccccn3)CC2)cc1[N+](=O)[O-],-14.9
5,Cc1ncc([N+](=O)[O-])n1CCOC(=O)Nc1ccc(Cl)c(Cl)c1,1.07
6,COC(=O)c1cnc(SCc2ccc([N+](=O)[O-])cc2)n1C,-32
7,CCOC(=O)c1cnc2ccccc2c1Nc1cc(C(=O)O)ccc1C,14.9
8,Cc1ccc(SC(C)c2nc(-c3ccncc3)no2)cc1 (stereo not shown),-24.3
9,Cn1c(SCC(=O)N/N=C/C=C\c2ccco2)nc2ccccc21,-50.6
10,COC(=O)c1ccc(NC(=S)N(Cc2cccnc2)Cc2ccco2)cc1,-29.1
11,CC1(C)N=C(N)NC(Nc2ccccc2Cl)=N1,20.9
12,O=C(c1ccc(F)c(S(=O)(=O)N2CCOCC2)c1)N(CCc1ccccc1)Cc1ccccc1,-68.3
13,O=C(COC(=O)c1ccccc1C(=O)c1ccccc1)NCCc1ccc(Cl)cc1Cl,-31.9
14,CC(C)Cc1nc(N2CCN(C(=O)C(C)C)CC2)c(C#N)c2c1CCC2,-27.2
15,CNC(=O)COc1ccc(S(=O)(=O)Nc2ccccc2)cc1,14.4
16,O=C(Nc1cc(S(=O)(=O)N2CCOCC2)ccc1N1CCOCC1)c1cn2ccccc2n1,-52.3
17,CCOC(=O)[C@@H]1[C@H]2COc3ccc(Br)cc3[C@@H]2N2C(=O)N(c3ccc(C)cc3)C(=O)[C@]12C,5.6
18,COc1ccc(O)c(C(=O)c2coc(=N)c(C(=O)Nc3ccc(SC(F)F)cc3)c2)c1,-69.9
19,CN(C)S(=O)(=O)c1cc(NC(=O)CSc2cccc[n+]2[O-])ccc1Cl,9.64
20,CCOc1nc2cnccc2n(CC(=O)Nc2ccccc2C(=O)OC)c1=O,-1.11
21,COc1ccc(CCn2c(N)c(C(=O)NCc3ccco3)c3nc4ccccc4nc32)cc1,0.65
22,N#Cc1c(C(F)(F)F)cc(-c2ccc(F)cc2)nc1SCC(=O)O,6.06

row,SMILES,"hERG current change (%, negative = inhibition) at 10uM [%]"
1,CN(Cc1cnccn1)Cc1nc(Cc2ccccc2F)no1,-0.154
2,Cc1cc(=O)oc2cc(OC(C)C(=O)NCCCn3ccnc3)ccc12 (stereo not shown),9.44
3,COc1cccc(C(=O)Cn2c(Br)nc3c2c(=O)n(C)c(=O)n3C)c1,-13.1
4,O=C(c1ccc(COc2ccc(Cl)cc2Cl)o1)N1CCCC1,-43.1
5,CCOC(=O)C1CCCN(CCC(=O)Nc2c(C(=O)OC)[nH]c3cc(OC)ccc23)C1 (stereo not shown),-59.6
6,CCOc1ccc(OCCCC(=O)N(CC)CC(=O)Nc2c(F)cccc2F)cc1,-5.99
7,CC1CCN(CCCNC(=O)C2CCCN(c3ncnc4c3nc3n4CCCCC3)C2)CC1 (stereo not shown),-3.75
8,CCn1c(C2CCN(Cc3ccccc3)CC2)n[nH]c1=S,-17.3
9,Cc1ccccc1S(=O)(=O)Cc1ccc(C(=O)NCCN(Cc2ccccc2)C(C)C)o1,-55.6
10,O=C(NCCCN1CCCCC1)C1CCCN(c2ncnc3c2nc2n3CCCCC2)C1 (stereo not shown),1.8
11,CCOC(=O)C1=C(OCc2ccc(Cl)cc2)C2C=C(C)C=CC2N=C1 (stereo not shown),-69.1
12,Cc1cc(NC(=O)c2ccc(N3C(=O)C4C5C=CC(C5)C4C3=O)cc2)no1 (stereo not shown),8.53
13,CCOc1ccc(N(CC(=O)NCCSCc2ccc(Cl)cc2)S(C)(=O)=O)cc1,4.71
14,CCOC(=O)c1ccc(-c2c(-c3ccccc3OC)sc3cc4c(cc23)OCO4)cc1F,12.5
15,CC(=O)NCCc1nc2cc(NC(=O)COc3ccc(C)cc3)ccc2n1C,14.2
16,O=C(c1nc2ccccn2c1CNCC1OCCc2ccccc21)N1CCOCC1 (stereo not shown),-0.852
17,COc1ccc2cc(C(=O)C3CCCN(Cc4cccc(C)n4)C3)ccc2c1 (stereo not shown),-66.5
18,OC(CN1CCOCC1)Cn1c(-c2cccc(Cl)c2)nc2ccccc21 (stereo not shown),-21.3
19,O=C(CSc1ncnc2scc(-c3ccccc3)c12)N1CCN(Cc2ccc3c(c2)OCO3)CC1,-35.7
20,CCCCOc1ccc(C(=O)NCC(=O)N2CCN(Cc3ccc4c(c3)OCO4)CC2)cc1,-42.4
21,O=C(OCC(=O)c1ccccc1Cl)c1cnccn1,-0.611
22,CC(C)(C)C(=O)Nc1sc2c(c1C#N)CCN(Cc1ccccc1)C2.Cl,1.78

row,SMILES,"hERG current change (%, negative = inhibition) at 10uM [%]"
1,CCCCN(Cc1cccs1)S(=O)(=O)c1ccc(-c2ccc(=O)[nH]n2)s1,-3.4
2,O=C(CCNC(=O)c1ccc([N+](=O)[O-])cc1)Nc1ccccc1N1CCOCC1,-64.3
3,c1ccc2oc(-c3[nH]ncc3CN3CCSCC3)cc2c1,-5.92
4,CC(=O)Nc1ccc(OCC(O)CN2CCN(c3cccc(Cl)c3)CC2)cc1 (stereo not shown),-25.2
5,CC(=C1C(=O)c2ccccc2C1=O)N1CCN(c2ccccn2)CC1,-28.3
6,Cc1[nH]c2ccc(Br)cc2c(=O)c1CN1CCOCC1,-27.2
7,O=c1cc(CSc2ccccn2)c2ccccc2[nH]1,9.52
8,O=C(NCCN1CCOCC1)c1cccc(Cl)c1,-1.9
9,CS(=O)(=O)Nc1ccc(C2=NN(C(=O)c3ccco3)C(c3ccccc3)C2)cc1 (stereo not shown),-77.6
10,CN(CCc1cnn(C)c1)Cc1cn(C)nc1-c1ccc2c(c1)OCCO2,5.94
11,COc1ccc(NC(=O)c2cc(-c3ccc(C)cc3)on2)cc1OC,19.4
12,Cc1cccc(C(=O)C2CCOC(C)(C)C2)c1 (stereo not shown),13
13,FC(F)(F)c1nnc2ccc(Sc3ccccn3)nn12,17.1
14,CN(c1ccccc1)S(=O)(=O)c1ccc(C(=O)NCC(c2ccco2)N2CCCCC2)cc1 (stereo not shown),-12.1
15,Cc1nn(-c2ccccn2)c2nc(-c3cccs3)cc(C(=O)NCc3ccco3)c12,-67.3
16,COC(=O)c1ccc(/C=C(/NC(=O)c2ccccc2)C(=O)N2CCOCC2)cc1,-9.15
17,CC(=O)n1cc(N(C(=O)CCl)c2ccccc2)c2ccccc21,1.19
18,CCOC(=O)C1CCN(CCC(=O)Nc2ccccc2)CC1,-19.7
19,COc1ccccc1NC(=O)COC(=O)CC(C)(C)CC1=NS(=O)(=O)c2ccccc2N1,-69.9
20,COc1ccc(-c2ncc3ccccn23)cc1,-5.24
21,S=c1[nH]nc(Cc2cccs2)n1-c1ccccc1,16.2
22,CCN1C(=O)/C(=C\c2cccs2)C(C(=O)OC)=C1C,5.41

# From publication PMC4336329 (PLoS ONE, 2015)
